Our source for the growth inhibition values is PubChem BioAssay (NCI).

About 79,000 compounds went through this panel and 15% of them were active in at least one assay; those are over-represented in the sample as a whole. Active and inactive are the calls of the source. No stated cut-off is given here; in the data, active means growth inhibition above about 70%; inactive means the rest.

A short description of this assay: NCI Yeast Anticancer Drug Screen. Data for the mec2-1 strain (AID 157). The following applies: S. cerevisiae mec2-1 strain, at 3.7 µM, hits give high values. Put shortly: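 Strain: mec2-1 (DNA repair/cell cycle alteration). Compound exposure, then growth measured; inhibition expressed relative to vehicle.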
As for `CS(=O)(=O)SCc1ccc([N+](=O)[O-])cc1`, the growth inhibition was 4% (inactive).

`Cc1csc(=S)n1OC(=O)NC1CCCCC1`: the growth inhibition is 93% (active).

Turning to `CCOc1ccc(NC(=O)C2=C(C)NC(C)=C(C(=O)Nc3ccc(OCC)cc3)C2c2cccc([N+](=O)[O-])c2)cc1`, the growth inhibition was -2% (inactive).

Turning to `CC(C)(C)N=C(NO)c1ccccc1`, the growth inhibition was 0% (inactive).

With `CCCCC/C(=C(\C#N)C(=O)OCC)c1ccccc1`, the growth inhibition is -5% (inactive).

With `O=C(NCCCl)Sc1ccc(Cl)cc1`, the growth inhibition was 1% (inactive).

In the case of `O=C1Nc2ccc(Br)cc2C1=Nc1ccc2c(c1)OCO2`, the growth inhibition is -27% (inactive).

In the case of `CCC(C)OC(=O)Nc1ccc(C)c(NC(=O)OC(C)CC)c1` (configuration not stated), the growth inhibition was 0% (inactive).

Consider `O=C(O)c1cc2ccc(Cl)cc2c(O)c1C1=CCCCC1`, for which the growth inhibition was 18% (inactive).

For the compound `CN(C)Cc1cc(N=Nc2ccc(Cl)cc2)ccc1OC(=O)c1ccccc1`, the growth inhibition was 3% (inactive).

For `CN1CCN(C(=O)/C=C/C(=O)c2ccccc2)CC1`, the growth inhibition is 12% (inactive).

Consider `CCCC/C=C/C(C)(C(=O)OCC)C(=O)OCC`, for which the growth inhibition is -4% (inactive).

With `Cc1nc(-c2cc3cc([N+](=O)[O-])ccc3oc2=O)cs1`, the growth inhibition was -3% (inactive).

`Cc1nc2ccccc2nc1NNc1ccccc1`: the growth inhibition is 0% (inactive).

In the case of `CN(C)[C@@H]1C(=O)C(C(N)=O)=C(O)[C@@]2(O)C(=O)C3=C(O)c4c(O)cccc4C[C@H]3C[C@@H]12`, the growth inhibition was -4% (inactive).

Take `COc1ccc(NC(=O)CC2SC(=Nc3ccccc3C)NC2=O)c([N+](=O)[O-])c1` (configuration not stated): the growth inhibition was 1% (inactive).

As for `COc1cc(O)c2c(c1O)C(=O)c1cc(C)ncc1C2=O`, the growth inhibition is 10% (inactive).
